# CCHF vOTU inh = CCHFV vOTU protease inhibition. Pep-AMC fluorescence. inhibition, % at 11.5 µM. actives 0.55% (n = 370,000); in the data active = inhibition above about 30%; note: 0% = vehicle wells with enzyme and 100% = no enzyme wells
# RecA intein inh = inhibitors of M. tuberculosis RecA intein splicing; P9WHJ3; cell-free RecA intein splicing, fluorescence; inhibition, % (test concentration not listed); actives 0.75% (n = 290,000); AID 2221; in the data active = inhibition above about 30%;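 note: 0% = vehicle wells and 100% = reference inhibitor control wells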
# SARS 3CLpro inh-1 = SARS-CoV 3CLpro protease inhibition. AID 1706. actives 0.14% (n = 290,000). inhibition, % at 6 µM. P0C6X7. recombinant SARS-CoV 3CLpro, quenched FRET peptide cleavage; in the data active = inhibition above about 12%
# VHR inh abs = blocks human VHR1 dual specificity phosphatase. P51452. recombinant VHR phosphatase, pNPP absorbance. inhibition, % at 13.3 µM. actives 0.52% (n = 290,000); in the data active = inhibition above about 50%
# SARS 3CLpro inh-2 = SARS 3CLpro inhibition, confirmation assay; QFRET protease activity assay; shares compounds with SARS 3CLpro inh-1; actives 36% (n = 380); AID 1879; inhibition, % at 6 µM; in the data active = inhibition above about 13%
# * hit, by the source's call; . = no result given. Compounds with a hit are over-represented: about 1.5% of the library has one in this group of screens.
SMILES,CCHF vOTU inh,RecA intein inh,SARS 3CLpro inh-1,VHR inh abs,SARS 3CLpro inh-2
O=C(O)/C(=C\c1cccc(OCc2ccccc2)c1)c1ccc(F)cc1,19,7,16*,6,6
O=C(O)c1cccc(NS(=O)(=O)c2ccc(C3CCCCC3)cc2)c1,.,0,12*,4,2
CCOC(=O)C1CCN(C(=O)c2ccc3c(c2)NC(=O)/C(=C\c2cccc(C)c2)S3)CC1,10,-2,13*,-2,1
C=CCC[C@@H](Cc1ccc(F)cc1)C(=O)OC[C@@H](NC(=O)[C@H](CC=C)CC(=O)N(CCO)Cc1ccccc1)c1ccccc1,24,.,.,.,.
CCOC(=O)C1(C)CCCCCN1C(=O)c1ccccc1F (stereo not given),-6,.,.,.,.
Cn1c2ccccc2c(=O)c2c(=O)n(Cc3cccc4ccccc34)cnc21,4,.,.,.,.
Cc1cc(C)c(N(C(=O)Cn2nnc3ccccc32)C(C(=O)NC(C)(C)C)c2ccsc2)c(C)c1 (stereo not given),17,5,43*,6,69*
O=C(CC1SCCNC1=O)NCc1ccccc1 (stereo not given),-1,.,.,.,.
O=C(COc1ccc(S(=O)(=O)N2CCCCC2)cc1)Nc1ccccc1F,17,0,12*,24,-6
CCc1nnc(NS(=O)(=O)c2ccc(NC(=O)/C=C/c3ccc(F)cc3)cc2)s1,3,3,13*,-11,-2
Cc1ccc(C(=O)O)cc1NC(=S)NC(=O)c1ccc(COc2ccccc2)cc1,1,12,16*,-2,13*
O=C(CCl)Nc1ccccc1C(=O)c1ccccc1,-4,15,13*,13,9
Cc1cc(OC(C)C(=O)NCCCN2CCOCC2)c2c(C)c(C)c(=O)oc2c1 (stereo not given),-8,0,2,11,.
Cc1cccc(N2C(N)=C(C#N)C(C#N)(C#N)C2c2ccccc2)c1 (stereo not given),18,22,14*,-6,4
COc1ccc(CCNc2cc(C)nc3c(-c4ccccc4)cnn23)cc1OC,-15,0,-1,-15,.
COc1ccc(/C(C)=N\NC(=O)c2ccco2)cc1,3,.,.,.,.
N#CCC[C@@H]1CC[C@]2(CCCN(Cc3ccncc3)C2)O1,0,.,.,.,.
COC(=O)[C@H](C(C)C)N1CCc2nnn(CC3CCCCC3)c2-c2ccccc2S1(=O)=O,13,.,.,.,.
OC(c1ccc(Cl)c(F)c1)c1ncc(-c2ccccc2C(F)(F)F)[nH]1 (stereo not given),-1,.,.,.,.
CC(=O)c1c(OC(=O)c2ccco2)c2ccccc2n1C,-4,11,13*,6,16*
CCOC(=O)c1c(N)sc(C(O)(C(F)(F)F)C(F)(F)F)c1-c1ccccc1,-7,3,12*,12,10
CC1CCN(c2ccc3nnc(CCC(=O)NCCCOC(C)C)n3n2)CC1,9,1,16*,4,-1
Clc1cccc(/C=N/N2CCN(Cc3ccccc3)CC2)c1,15,2,4,-3,.
COc1ccc(O)c(CN2CCCC(N3CCN(c4ccccc4OC)CC3)C2)c1 (stereo not given),17,-5,1,21,.
COc1ccc(S(=O)(=O)N2CCC(C(=O)N[C@@H](C)C(=O)NCc3ccccc3OC)CC2)cc1,2,3,-6,11,.
SMILES,CCHF vOTU inh,RecA intein inh,SARS 3CLpro inh-1,VHR inh abs,SARS 3CLpro inh-2
COc1ccccc1NC(=O)COC(=O)c1ccc2c(c1)OCCO2,-3,.,.,.,.
O=C(O)c1cc(NN=C2c3ccccc3-c3ccccc32)ccc1Cl,17,7,14*,-23,11
CC(=O)Nc1ccc(N(C(=O)Cn2nnc3ccccc32)C(C(=O)NC2CCCC2)c2ccc(O)c(O)c2)cc1 (stereo not given),7,-4,20*,2,25*
CC(=O)NC1C(=O)N(CCN2CCOCC2)c2ccc(Br)cc21 (stereo not given),-1,51*,14*,-22,47*
COc1ccc(C(=O)N(C)Cc2ccc(C)o2)cc1OC1CCN(C(C)C)CC1,8,6,0,49,.
CCCn1nnc(NC(=O)COc2ccc(C3CCCCC3)cc2)n1,-7,5,14*,22,1
O=c1[nH]c(=O)n(-c2ccccc2F)c(O)c1/C=C1\C=Nc2ccccc21,-4,0,29*,-3,38*
Cc1cc(C(=O)CCl)c(C)n1-c1cccc([N+](=O)[O-])c1,2,6,20*,22,60*
Cc1ccc(-c2nnc(CCC(=O)NCC3C4CC5CC(C4)CC3C5)o2)s1 (stereo not given),-3,6,-6,9,.
COc1ccc2c(c1)C(=O)C(=O)N2CC1COc2ccccc2O1 (stereo not given),-12,6,35*,-10,40*
O=C(COC(=O)c1cc(Br)ccc1O)Nc1cccnc1Cl,14,1,.,.,.
Cc1ccc(C(=O)c2c3ccc([N+](=O)[O-])cc3[n+]([O-])n2CCC(N)=O)cc1,12,-2,12*,10,12
CN(C)CCNC(=O)c1sc2nc(-c3ccccc3)cc(C(F)(F)F)c2c1N,10,-4,-2,16,.
Cc1ccccc1NC(=O)Cc1nc(COC(=O)CCNS(=O)(=O)c2ccccc2)cs1,-7,0,.,.,.
CCn1nc(C(=O)OC(C(=O)c2c[nH]c3ccccc23)c2ccccc2)c2ccccc2c1=O (stereo not given),-5,-2,5,6,.
CNc1oc(-c2ccc(Cl)cc2)nc1P(=O)(c1ccccc1)c1ccccc1,22,7,13*,-3,-1
Cc1cc(C)c(C)c(S(=O)(=O)N2CCN(C(=O)c3cc(=O)[nH]c4ccccc34)CC2)c1C,-19,8,55*,22,53*
CCCCNC(=O)C[C@@H]1C[C@@]2(C(=O)OC)CC(C)(C)CC=C2N(CCc2ccc(OC)c(OC)c2)C1=O,1,.,.,.,.
O=C(c1cc2ccccc2cc1O)N1CCN(c2cccc(Cl)c2)CC1,1,-6,.,.,.
CCOC(=O)C1(CCOc2ccccc2)CCN(Cc2cccc(OC)c2OC)CC1,7,4,1,-28,.
CCOc1cc(/C=C2/C(=O)N(c3ccccc3)N=C2C)ccc1OC(=O)c1cccs1,.,-11,6,25,.
CCc1[nH]nc2c1C1(CCOC1C)C(C#N)=C(N)O2 (stereo not given),-17,2,1,30,.
CC1=NN(c2cc(Cl)c(S(=O)(=O)O)cc2Cl)C(=O)C1,5,.,.,.,.
CCc1c(C)sc(NC(=O)Cc2ccccc2OC)c1C(=O)N1CCOCC1,-8,-3,13*,-14,0
CCOC(=O)[C@]12CCCC=C1N(Cc1cccc3ccccc13)C(=O)[C@H](CC(=O)NCCc1ccccc1OC)C2,18,.,.,.,.
Cc1cnc(CNC(=O)c2csc([C@@H]3C[C@H](O)[C@@H](CO)O3)n2)cn1,0,.,.,.,.
CC(C)CS(=O)(=O)C1=NSC2=NC(=O)/C(=C\c3ccc(OC(=O)c4ccco4)cc3)C(=N)N21,5,41*,13*,-5,-1
CC(C)(C)C(=O)NC1CCCCN(Cc2ccc(Cl)cc2)C1=O (stereo not given),2,.,.,.,.
CNc1ccc(Br)cc(C(=O)/C=C/c2ccc3c(c2)OCO3)c1=O,9,-3,13*,33,2

# Screening data: PubChem, several laboratories
